From the supplement of paper PMC11732987, “Enantioselective OTUD7B fragment discovery through chemoproteomics screening and high-throughput optimisation” (Communications Chemistry, 2025)

Legend:
Assay in all cases: log2 ratio of Biotin-Ahx-Ub-VS probe labelling (fragment/DMSO); higher = less target engagement (more negative = stronger competition), active = hit call of the paper (q ≤ 0.05, log2 ratio ≤ -1)
Details in all cases: compound concentration: 200 uM; treatment time: 3 h
USP19 = molecular target: T1, USP19 (UniProt O94966)
T1 sequence (whole entry): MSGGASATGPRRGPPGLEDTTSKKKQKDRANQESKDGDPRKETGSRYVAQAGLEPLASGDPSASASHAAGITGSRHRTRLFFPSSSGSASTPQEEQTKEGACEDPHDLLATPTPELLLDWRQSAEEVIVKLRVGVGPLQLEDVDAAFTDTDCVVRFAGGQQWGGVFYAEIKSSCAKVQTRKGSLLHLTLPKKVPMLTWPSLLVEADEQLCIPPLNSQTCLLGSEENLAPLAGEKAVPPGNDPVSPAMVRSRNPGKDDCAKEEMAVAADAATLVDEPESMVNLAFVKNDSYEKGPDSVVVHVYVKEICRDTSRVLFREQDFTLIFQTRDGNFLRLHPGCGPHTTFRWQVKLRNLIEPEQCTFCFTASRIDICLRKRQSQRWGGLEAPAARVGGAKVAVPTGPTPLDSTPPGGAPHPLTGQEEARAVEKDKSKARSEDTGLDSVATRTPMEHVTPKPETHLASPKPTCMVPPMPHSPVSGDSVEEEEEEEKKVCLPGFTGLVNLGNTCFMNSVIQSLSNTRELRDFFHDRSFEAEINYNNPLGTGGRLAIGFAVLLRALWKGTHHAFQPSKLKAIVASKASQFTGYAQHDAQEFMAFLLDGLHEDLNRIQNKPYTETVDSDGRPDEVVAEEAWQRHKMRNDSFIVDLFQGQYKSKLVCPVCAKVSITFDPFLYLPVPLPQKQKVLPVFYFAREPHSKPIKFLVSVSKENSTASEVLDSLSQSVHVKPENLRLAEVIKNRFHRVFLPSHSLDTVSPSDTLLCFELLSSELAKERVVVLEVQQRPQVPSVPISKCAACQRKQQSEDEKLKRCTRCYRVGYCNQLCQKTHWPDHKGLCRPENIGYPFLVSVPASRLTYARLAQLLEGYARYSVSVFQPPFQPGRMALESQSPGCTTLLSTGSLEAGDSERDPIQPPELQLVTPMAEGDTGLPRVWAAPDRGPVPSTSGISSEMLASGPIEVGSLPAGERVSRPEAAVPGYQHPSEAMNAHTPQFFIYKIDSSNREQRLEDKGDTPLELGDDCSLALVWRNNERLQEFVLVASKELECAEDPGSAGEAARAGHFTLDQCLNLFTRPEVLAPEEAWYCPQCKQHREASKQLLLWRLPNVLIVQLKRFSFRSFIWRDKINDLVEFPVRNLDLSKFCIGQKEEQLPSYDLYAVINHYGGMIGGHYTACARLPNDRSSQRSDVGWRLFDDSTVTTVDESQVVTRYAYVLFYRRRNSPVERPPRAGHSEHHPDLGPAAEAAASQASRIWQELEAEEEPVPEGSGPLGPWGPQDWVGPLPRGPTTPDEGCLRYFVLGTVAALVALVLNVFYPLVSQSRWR
How it was run: (§1)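 Average log2 ratios of fragment over vehicle were obtained by unpaired t-test from global-median-normalised Spectronaut label-free quantities. Proteins with ≥2 unique peptides were included. HEK293T lysate (495 µg per sample) was treated in triplicate with fragment at 200 µM or vehicle for 3 h, then with Biotin-Ahx-Ub-VS at 0.5 µM final for 1 h, and labelled DUBs were NeutrAvidin-enriched and run by diaPASEF LC-MS/MS.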

USP22 = molecular target: T2, USP22 (UniProt Q9UPT9)
T2 sequence (whole entry): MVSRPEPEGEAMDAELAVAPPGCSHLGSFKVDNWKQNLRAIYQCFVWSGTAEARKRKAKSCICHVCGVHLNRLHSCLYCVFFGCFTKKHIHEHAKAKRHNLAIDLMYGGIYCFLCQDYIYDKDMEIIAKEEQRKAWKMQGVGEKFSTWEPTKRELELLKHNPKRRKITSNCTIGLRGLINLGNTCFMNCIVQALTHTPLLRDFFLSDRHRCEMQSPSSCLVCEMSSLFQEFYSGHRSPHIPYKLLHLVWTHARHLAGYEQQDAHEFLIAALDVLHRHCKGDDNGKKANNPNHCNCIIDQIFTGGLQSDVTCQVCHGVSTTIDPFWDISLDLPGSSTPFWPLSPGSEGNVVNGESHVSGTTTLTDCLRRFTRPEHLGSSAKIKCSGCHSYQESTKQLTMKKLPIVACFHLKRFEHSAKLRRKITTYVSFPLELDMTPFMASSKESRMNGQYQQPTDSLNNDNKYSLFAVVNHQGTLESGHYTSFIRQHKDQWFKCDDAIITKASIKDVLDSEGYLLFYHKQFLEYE
How it was run: as §1

USP24 = USP24 (UniProt Q9UPU5)
How it was run: as §1

USP25 = molecular target: T3, USP25 (UniProt Q9UHP3)
T3 sequence (whole entry): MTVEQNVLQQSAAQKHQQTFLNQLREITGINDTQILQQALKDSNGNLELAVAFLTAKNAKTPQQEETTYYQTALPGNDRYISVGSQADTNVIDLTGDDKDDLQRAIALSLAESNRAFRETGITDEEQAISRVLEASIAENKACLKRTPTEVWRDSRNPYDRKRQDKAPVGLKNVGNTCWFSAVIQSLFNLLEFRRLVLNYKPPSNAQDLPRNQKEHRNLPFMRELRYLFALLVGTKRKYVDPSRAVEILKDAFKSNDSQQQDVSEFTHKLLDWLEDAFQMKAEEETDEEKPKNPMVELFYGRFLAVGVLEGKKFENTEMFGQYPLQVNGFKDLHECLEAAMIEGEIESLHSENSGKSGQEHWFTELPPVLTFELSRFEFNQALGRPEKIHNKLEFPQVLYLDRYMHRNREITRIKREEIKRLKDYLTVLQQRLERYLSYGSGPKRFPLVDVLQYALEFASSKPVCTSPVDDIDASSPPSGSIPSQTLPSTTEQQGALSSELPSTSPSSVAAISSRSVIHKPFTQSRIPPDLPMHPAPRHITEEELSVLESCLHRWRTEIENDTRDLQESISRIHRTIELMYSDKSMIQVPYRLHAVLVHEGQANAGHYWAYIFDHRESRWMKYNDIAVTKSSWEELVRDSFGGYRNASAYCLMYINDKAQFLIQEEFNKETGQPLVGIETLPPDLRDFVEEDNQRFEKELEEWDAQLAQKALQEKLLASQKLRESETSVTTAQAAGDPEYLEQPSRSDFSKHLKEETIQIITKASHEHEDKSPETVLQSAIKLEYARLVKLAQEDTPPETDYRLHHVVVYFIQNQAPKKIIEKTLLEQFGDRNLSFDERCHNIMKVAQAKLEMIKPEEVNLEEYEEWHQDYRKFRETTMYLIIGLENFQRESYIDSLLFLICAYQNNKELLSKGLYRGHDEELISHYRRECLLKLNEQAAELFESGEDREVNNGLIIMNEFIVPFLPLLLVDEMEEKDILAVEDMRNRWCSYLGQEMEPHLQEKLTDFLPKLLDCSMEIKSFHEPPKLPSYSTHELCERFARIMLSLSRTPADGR
How it was run: as §1

USP28 = molecular target: T4, USP28 (UniProt Q96RU2)
T4 sequence (whole entry): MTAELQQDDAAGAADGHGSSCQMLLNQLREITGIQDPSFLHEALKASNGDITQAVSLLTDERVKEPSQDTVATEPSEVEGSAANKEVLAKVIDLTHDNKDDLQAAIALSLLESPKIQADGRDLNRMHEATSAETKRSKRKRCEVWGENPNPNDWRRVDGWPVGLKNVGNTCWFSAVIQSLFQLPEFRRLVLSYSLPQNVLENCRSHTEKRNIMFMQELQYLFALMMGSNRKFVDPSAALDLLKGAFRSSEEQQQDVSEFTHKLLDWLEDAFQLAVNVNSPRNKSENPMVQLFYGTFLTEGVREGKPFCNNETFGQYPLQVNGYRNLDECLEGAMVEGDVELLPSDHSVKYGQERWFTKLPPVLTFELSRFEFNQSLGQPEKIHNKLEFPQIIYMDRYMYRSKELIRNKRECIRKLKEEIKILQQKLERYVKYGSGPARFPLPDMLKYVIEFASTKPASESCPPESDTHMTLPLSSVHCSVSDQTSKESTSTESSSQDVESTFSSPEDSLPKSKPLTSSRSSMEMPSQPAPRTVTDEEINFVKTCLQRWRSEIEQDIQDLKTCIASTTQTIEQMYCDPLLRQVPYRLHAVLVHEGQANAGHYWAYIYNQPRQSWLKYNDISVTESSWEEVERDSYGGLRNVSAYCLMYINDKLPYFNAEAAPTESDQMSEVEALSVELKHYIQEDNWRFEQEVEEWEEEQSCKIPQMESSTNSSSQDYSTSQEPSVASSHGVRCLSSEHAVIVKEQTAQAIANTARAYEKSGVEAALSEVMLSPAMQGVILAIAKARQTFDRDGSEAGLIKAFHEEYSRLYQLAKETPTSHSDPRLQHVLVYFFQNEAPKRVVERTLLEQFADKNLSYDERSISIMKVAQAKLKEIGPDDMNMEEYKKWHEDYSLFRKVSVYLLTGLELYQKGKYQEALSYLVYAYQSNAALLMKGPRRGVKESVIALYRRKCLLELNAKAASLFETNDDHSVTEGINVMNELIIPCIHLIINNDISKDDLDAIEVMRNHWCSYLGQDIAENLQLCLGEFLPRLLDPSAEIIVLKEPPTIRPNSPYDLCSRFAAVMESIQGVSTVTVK
How it was run: as §1

Measured: log2 ratio of Biotin-Ahx-Ub-VS probe labelling

Chain of USP24 (Q9UPU5 whole entry): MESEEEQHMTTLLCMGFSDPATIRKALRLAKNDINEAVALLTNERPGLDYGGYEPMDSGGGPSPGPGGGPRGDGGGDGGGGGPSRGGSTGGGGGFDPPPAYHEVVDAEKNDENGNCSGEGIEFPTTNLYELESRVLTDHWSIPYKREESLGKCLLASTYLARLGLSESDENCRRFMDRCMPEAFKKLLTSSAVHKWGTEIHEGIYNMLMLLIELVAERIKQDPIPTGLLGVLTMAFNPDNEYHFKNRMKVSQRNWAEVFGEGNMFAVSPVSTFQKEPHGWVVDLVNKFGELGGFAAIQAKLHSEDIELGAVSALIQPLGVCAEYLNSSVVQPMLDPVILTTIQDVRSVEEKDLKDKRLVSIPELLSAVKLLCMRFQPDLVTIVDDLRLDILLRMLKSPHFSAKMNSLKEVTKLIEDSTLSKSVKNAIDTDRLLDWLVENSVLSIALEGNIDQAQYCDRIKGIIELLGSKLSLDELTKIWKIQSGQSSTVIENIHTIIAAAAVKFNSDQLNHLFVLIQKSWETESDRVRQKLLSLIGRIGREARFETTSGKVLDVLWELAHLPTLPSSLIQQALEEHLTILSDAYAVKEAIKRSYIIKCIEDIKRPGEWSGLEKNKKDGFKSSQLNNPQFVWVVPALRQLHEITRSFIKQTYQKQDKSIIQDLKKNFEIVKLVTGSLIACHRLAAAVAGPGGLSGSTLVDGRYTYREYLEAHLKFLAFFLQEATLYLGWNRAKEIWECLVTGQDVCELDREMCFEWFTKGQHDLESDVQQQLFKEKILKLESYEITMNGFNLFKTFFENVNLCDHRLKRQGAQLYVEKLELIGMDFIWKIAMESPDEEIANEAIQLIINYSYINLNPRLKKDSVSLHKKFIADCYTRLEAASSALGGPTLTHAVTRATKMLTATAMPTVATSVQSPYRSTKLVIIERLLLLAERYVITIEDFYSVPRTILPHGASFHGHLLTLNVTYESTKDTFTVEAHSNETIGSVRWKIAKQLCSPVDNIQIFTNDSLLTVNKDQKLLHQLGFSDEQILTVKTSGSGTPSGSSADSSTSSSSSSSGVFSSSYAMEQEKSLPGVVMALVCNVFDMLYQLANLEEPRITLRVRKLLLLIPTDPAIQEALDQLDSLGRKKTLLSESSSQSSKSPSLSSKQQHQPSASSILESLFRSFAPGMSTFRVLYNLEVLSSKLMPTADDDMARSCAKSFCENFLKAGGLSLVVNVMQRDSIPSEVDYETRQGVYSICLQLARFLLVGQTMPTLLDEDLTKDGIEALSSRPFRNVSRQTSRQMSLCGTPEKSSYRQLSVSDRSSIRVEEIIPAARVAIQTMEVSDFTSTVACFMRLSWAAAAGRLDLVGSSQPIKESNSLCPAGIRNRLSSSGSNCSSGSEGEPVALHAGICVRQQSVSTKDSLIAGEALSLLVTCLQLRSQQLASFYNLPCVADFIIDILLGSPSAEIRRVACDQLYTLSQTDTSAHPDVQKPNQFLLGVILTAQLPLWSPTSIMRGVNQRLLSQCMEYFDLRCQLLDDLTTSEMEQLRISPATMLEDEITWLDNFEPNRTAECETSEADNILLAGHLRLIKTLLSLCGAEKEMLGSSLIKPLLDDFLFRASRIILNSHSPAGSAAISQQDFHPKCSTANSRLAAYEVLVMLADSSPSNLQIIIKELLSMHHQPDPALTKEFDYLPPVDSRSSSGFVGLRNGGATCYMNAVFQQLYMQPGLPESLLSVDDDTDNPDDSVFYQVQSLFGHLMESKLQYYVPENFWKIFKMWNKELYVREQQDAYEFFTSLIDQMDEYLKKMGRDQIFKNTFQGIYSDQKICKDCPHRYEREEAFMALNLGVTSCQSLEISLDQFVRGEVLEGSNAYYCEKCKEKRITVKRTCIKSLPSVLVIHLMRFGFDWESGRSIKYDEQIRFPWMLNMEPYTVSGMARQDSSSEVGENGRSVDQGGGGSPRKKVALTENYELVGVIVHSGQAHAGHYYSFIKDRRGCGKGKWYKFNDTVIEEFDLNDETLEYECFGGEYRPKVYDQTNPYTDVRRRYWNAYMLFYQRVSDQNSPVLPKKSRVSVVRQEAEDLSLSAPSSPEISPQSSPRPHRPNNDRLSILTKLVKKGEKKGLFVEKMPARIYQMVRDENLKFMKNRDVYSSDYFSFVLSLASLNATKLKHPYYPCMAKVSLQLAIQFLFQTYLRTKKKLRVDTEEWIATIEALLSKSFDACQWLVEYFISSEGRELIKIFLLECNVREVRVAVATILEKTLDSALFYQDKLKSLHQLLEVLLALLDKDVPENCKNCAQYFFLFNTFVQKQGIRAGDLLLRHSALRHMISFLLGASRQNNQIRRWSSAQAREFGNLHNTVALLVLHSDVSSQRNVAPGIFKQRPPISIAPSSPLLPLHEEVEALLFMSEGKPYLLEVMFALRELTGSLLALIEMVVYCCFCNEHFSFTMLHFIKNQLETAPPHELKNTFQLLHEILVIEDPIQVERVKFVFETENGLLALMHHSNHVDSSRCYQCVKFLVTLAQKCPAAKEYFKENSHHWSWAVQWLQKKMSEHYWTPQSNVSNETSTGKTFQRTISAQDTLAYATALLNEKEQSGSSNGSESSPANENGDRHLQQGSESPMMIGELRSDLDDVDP

Cl.Cn1ncc2c1CCCC2NC(=O)CCl (stereo not given)
inactive: USP19 -0.297 | USP22 0.202 | USP24 -0.29 | USP25 -0.289 | USP28 -0.57
